TGFb SMAD3 inh = inhibitors of TGF-b signaling; HepG2 CAGA-GFP TGF-b/SMAD3 reporter, GFP fluorescence, 18 h; TGF-beta stimulated, 500 pg/mL final; Potency, µM (doses to about 46.1 µM), inactives show at the top dose activity, negative = inhibition, hits mostly inhibitors; hit rate 1.2% among 410,000; further: on the % scale 0 is the no-effect control and ±100 the full control effect; nearly all actives have a fitted effect of over 65% in size
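Smad-responsive CAGA-GFP expression was quantified in HEPG2 cells exposed to compounds and 500 pg/mL final TGF-beta for 18 h at 37 degrees C; unstimulated wells defined full inhibition.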
DT40 TDP1 CPT = growth inhibition of DT40 Tdp1-/-;hTDP1 cells with camptothecin (screen for TDP1 inhibitors) | chicken DT40 Tdp1-/-;hTDP1 cells + 20 nM CPT, ATP luminescence, 48 h | hit rate 12% among 420,000 | AID 686979 | Potency, µM (titrated, usually from 46.2 µM), inactives show top-dose activity change, negative = growth inhibition, usual class: inhibitors; further: on the % scale 0 is the no-effect control and ±100 the full control effect; nearly all actives have a fitted effect of over 55% in size
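Cell growth measured by CellTiter-Glo luminescence after a minimum 48 h, 37 C compound exposure with 20 nM CPT in Tdp1-knockout DT40 cells stably expressing hTDP1, seeded 400/well; qHTS titration format.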
ATXN2 expr inh = ATXN2 expression inhibition; HEK-293 ATXN2-luciferase reporter, luminescence, 24 h; hit rate 0.72% among 360,000; Potency, µM (doses to about 57 µM), without a hit: at the highest dose activity change, negative = inhibition, hits mostly inhibitors; further: on the % scale 0 is the no-effect control and ±100 the full control effect; nearly all actives have a fitted effect of over 55% in size
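ATXN2-luciferase reporter cells (luciferase flanked by upstream and downstream ATXN2 gene portions) were treated 24 h at 37 °C with compounds at up to 57 uM. SteadyGlo luminescence gave expression; GF-AFC fluorescence gave viability.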
HepG2 tox = counter-screen for TGF-b inhibitors: cytotoxicity in HepG2 cells. Potency, µM (titrated, usually from 46.1 µM), without a hit: at the top dose activity change, negative = cytotoxicity, actives largely listed as cytotoxic. HepG2 CAGA-GFP viability, ATP luminescence, 18 h. hit rate 0.76% among 410,000
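CellTiter-Glo luminescence gave cytotoxicity after 18 hours at 37 degrees C. The cells were HepG2 CAGA-GFP in 1% FBS DMEM, stimulated with 500 pg/mL TGF-beta after compound addition. %Activity was normalised to no-cell wells (complete cell-killing) and DMSO (no toxicity), and curves were fitted and classified.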
DT40 TDP1 no CPT = qHTS for Inhibitors of human tyrosyl-DNA phosphodiesterase 1 (TDP1): qHTS in cells in absence of CPT; hit rate 15% among 420,000; Potency, µM (highest dose often 46.2 µM), for the others: at the top dose activity change, negative = growth inhibition, actives largely listed as inhibitors; DT40 Tdp1-/- hTDP1 cells, no CPT, ATP luminescence, 48 h; further: on the % scale 0 is the no-effect control and ±100 the full control effect; nearly all actives have a fitted effect of over 55% in size
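DT40 Tdp1-/-;hTDP1 cells, no CPT (DMSO vehicle only), 400 cells/well; compounds pin-transferred; ≥48 hr, 37 °C; CellTiter-Glo 30 min RT dark, luminescence read.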
ATXN viability = cell viability loss in ATXN counter-screen. S2 cells (HEK-293 line with an ATXN2-luciferase reporter) viability, CellTiter-Fluor protease fluorescence, 24 h. Potency, µM (highest dose often 56.7 µM), hits mostly cytotoxic. hit rate 0.49% among 400,000. AID 651635; further: nearly all actives have a fitted effect of over 40% in size
Numbers without * were called inactive; [ ] = another dose, or the depositor's remark. A selection: hits, their analogues and other compounds. The true share with any hit is near 17%. The call rests on the fitted dose curve; in most records, active means well fitted curve in the direction sought with a large enough effect; inconclusive means small, poorly fitted or top-dose-only effect, or another doubt; inactive means no such curve, though single readings can be large; an effect the other way counts as inactive or inconclusive. Potency means the concentration at half of the fitted maximal effect.

CN(CC(=O)Nc1ccc(Cl)cc1)C(=O)CN1C(=O)C2CCCCC2C1=O (stereo unspecified) was read as TGFb SMAD3 inh -5%, DT40 TDP1 CPT -17%, HepG2 tox -3%, DT40 TDP1 no CPT -24% and ATXN viability inactive.
Screening CCCN1CCN(CC(=O)Nc2nncs2)CC1 returned TGFb SMAD3 inh 25%, DT40 TDP1 CPT 13%, ATXN2 expr inh 3%, HepG2 tox -2%, DT40 TDP1 no CPT 15% and ATXN viability inactive.
`COc1ccc(S(=O)(=O)N(C(=O)c2ccncc2)c2ccc3oc4c(c3c2)CCCC4)cc1` gave TGFb SMAD3 inh 11µM*, DT40 TDP1 CPT 18µM*, ATXN2 expr inh -23%, HepG2 tox -59%, DT40 TDP1 no CPT 21µM* and ATXN viability inconclusive.
For COc1ccccc1CNC(=O)c1cnn2c(C(F)F)cc(C)nc12 the results were TGFb SMAD3 inh 0%, DT40 TDP1 CPT inconclusive, ATXN2 expr inh 0%, HepG2 tox -22%, DT40 TDP1 no CPT inconclusive and ATXN viability inactive.
`CC(OC(=O)Cn1cnc2c1c(=O)n(C)c(=O)n2C)C(=O)N(C)c1ccccc1` (stereo unspecified) gave TGFb SMAD3 inh inconclusive, DT40 TDP1 CPT inconclusive, ATXN2 expr inh -16%, HepG2 tox -39%, DT40 TDP1 no CPT -29% and ATXN viability inactive.
`COc1ccc(-n2c(=O)c(CCC(=O)N3CCC(C)CC3)nc3ccccc32)cc1` gave TGFb SMAD3 inh -14%, DT40 TDP1 CPT 18µM*, HepG2 tox -11%, DT40 TDP1 no CPT inconclusive and ATXN viability inconclusive.
`c1cnc2ccc(-c3ccc4ncccc4c3)cc2c1` gave TGFb SMAD3 inh 3%, DT40 TDP1 CPT inconclusive, ATXN2 expr inh -11%, HepG2 tox -22%, DT40 TDP1 no CPT 4.1µM* and ATXN viability inconclusive.
`O=C(Nc1nc(-c2ccccn2)cs1)C1CCCC1` gave TGFb SMAD3 inh -21%, DT40 TDP1 CPT 2.9µM*, ATXN2 expr inh -12%, HepG2 tox -7%, DT40 TDP1 no CPT 5.2µM* and ATXN viability inactive.
COc1ccc(CNC(=S)Nc2ccccc2)cc1Cl was read as TGFb SMAD3 inh inconclusive, DT40 TDP1 CPT -22%, ATXN2 expr inh -22%, HepG2 tox -27%, DT40 TDP1 no CPT -10% and ATXN viability inactive.
For CN1C(C(=O)Nc2ccc(C(=O)O)cc2)=C(O)c2ccccc2S1(=O)=O the results were TGFb SMAD3 inh -3%, DT40 TDP1 CPT -6%, ATXN2 expr inh -2%, HepG2 tox 5.6µM*, DT40 TDP1 no CPT 4% and ATXN viability inactive.
`CCN(c1ccccc1)S(=O)(=O)c1ccc(C(=O)Nc2ccncc2)cc1` gave TGFb SMAD3 inh -24%, DT40 TDP1 CPT 23µM*, ATXN2 expr inh -13%, HepG2 tox -43%, DT40 TDP1 no CPT 21µM* and ATXN viability inactive.
`Cc1ccc(C)c(C(=O)Cn2ncc(Cl)c(Cl)c2=O)c1` gave TGFb SMAD3 inh inconclusive, DT40 TDP1 CPT 5.8µM*, ATXN2 expr inh inconclusive, HepG2 tox -47%, DT40 TDP1 no CPT 3.3µM* and ATXN viability 18µM*.
`COc1cccc(-c2nc(SCC(=O)NC3CCCC3)c(-c3ccc(F)cc3)[nH]2)c1` gave TGFb SMAD3 inh inconclusive, DT40 TDP1 CPT inconclusive, HepG2 tox -40% and DT40 TDP1 no CPT 21µM*.
For CSc1nc(C)cc(C)c1S(=O)(=O)c1ccccc1C the results were TGFb SMAD3 inh -1%, DT40 TDP1 CPT inconclusive, ATXN2 expr inh -5%, HepG2 tox -4%, DT40 TDP1 no CPT inconclusive and ATXN viability inactive.
For Cc1csc(=O)n1CC(=O)OCC(=O)NC(C)c1ccc(F)cc1 (stereo unspecified) the results were TGFb SMAD3 inh -2%, DT40 TDP1 CPT -17%, ATXN2 expr inh 6%, HepG2 tox -4%, DT40 TDP1 no CPT 1% and ATXN viability inactive.
`Cc1nc2oc3c(NCc4ccccc4)ncnc3c2c2c1COC(C)(C)C2` gave TGFb SMAD3 inh -14%, DT40 TDP1 CPT inconclusive, HepG2 tox -1% and DT40 TDP1 no CPT 18µM*.
Screening COc1c(C)cc(Br)cc1C(=O)Nc1ccccc1N1CCN(C(=O)c2ccccc2)CC1 returned TGFb SMAD3 inh 1%, DT40 TDP1 CPT inconclusive, ATXN2 expr inh 3%, HepG2 tox 4% and DT40 TDP1 no CPT 15µM*.
For O=C1ON=C(c2ccccc2)/C1=C/c1ccc(O)cc1 the results were TGFb SMAD3 inh 6%, DT40 TDP1 CPT 23µM*, HepG2 tox -4%, DT40 TDP1 no CPT inconclusive and ATXN viability inconclusive.
`Cc1noc(C)c1S(=O)(=O)Nc1ccc2c(c1)C(=O)N([C@H](C)CO)C[C@H](C)[C@@H](CN(C)C(=O)CCCN(C)C)OCCCC[C@@H](C)O2` gave TGFb SMAD3 inh 4%, DT40 TDP1 CPT -1%, ATXN2 expr inh 4%, HepG2 tox -16%, DT40 TDP1 no CPT -2% and ATXN viability inactive.
COc1ccc(C(=O)NNC(=S)NC(=O)C(C)(C)C)cc1 was read as TGFb SMAD3 inh 5%, DT40 TDP1 CPT 6.5µM*, ATXN2 expr inh inconclusive, HepG2 tox 14%, DT40 TDP1 no CPT 7.3µM* and ATXN viability inconclusive.
Screening CC(C)(C)[C@H](NC(=O)c1ccc(N)c(Cl)c1)C(=O)N1CCC[C@@H]1C(=O)N[C@H](C#N)CC(=O)O returned ATXN2 expr inh -2%[5.55 µM].
Screening Cc1ccc(Cl)cc1N1CCN(C(=O)c2cccn2-c2nnc(N3CCCC3)s2)CC1 returned TGFb SMAD3 inh inconclusive, DT40 TDP1 CPT 12µM*, HepG2 tox -35% and DT40 TDP1 no CPT 15µM*.
CCOc1cc(N)c(Cl)cc1C(=O)NCC1CN(Cc2ccc(F)cc2)CCO1 (stereo unspecified) was read as TGFb SMAD3 inh -3%, DT40 TDP1 CPT inconclusive, ATXN2 expr inh 7%, HepG2 tox -26%, DT40 TDP1 no CPT inconclusive and ATXN viability inconclusive.
